Columns and labels:
Assay in all cases: log2 ratio of Biotin-Ahx-Ub-VS probe labelling (fragment/DMSO); higher = less target engagement (more negative = stronger competition), active = hit call of the paper (q ≤ 0.05, log2 ratio ≤ -1)
Settings in all cases: compound concentration: 200 uM; treatment time: 3 h
USP19 = target: T1, USP19 (UniProt O94966)
T1 sequence (whole entry): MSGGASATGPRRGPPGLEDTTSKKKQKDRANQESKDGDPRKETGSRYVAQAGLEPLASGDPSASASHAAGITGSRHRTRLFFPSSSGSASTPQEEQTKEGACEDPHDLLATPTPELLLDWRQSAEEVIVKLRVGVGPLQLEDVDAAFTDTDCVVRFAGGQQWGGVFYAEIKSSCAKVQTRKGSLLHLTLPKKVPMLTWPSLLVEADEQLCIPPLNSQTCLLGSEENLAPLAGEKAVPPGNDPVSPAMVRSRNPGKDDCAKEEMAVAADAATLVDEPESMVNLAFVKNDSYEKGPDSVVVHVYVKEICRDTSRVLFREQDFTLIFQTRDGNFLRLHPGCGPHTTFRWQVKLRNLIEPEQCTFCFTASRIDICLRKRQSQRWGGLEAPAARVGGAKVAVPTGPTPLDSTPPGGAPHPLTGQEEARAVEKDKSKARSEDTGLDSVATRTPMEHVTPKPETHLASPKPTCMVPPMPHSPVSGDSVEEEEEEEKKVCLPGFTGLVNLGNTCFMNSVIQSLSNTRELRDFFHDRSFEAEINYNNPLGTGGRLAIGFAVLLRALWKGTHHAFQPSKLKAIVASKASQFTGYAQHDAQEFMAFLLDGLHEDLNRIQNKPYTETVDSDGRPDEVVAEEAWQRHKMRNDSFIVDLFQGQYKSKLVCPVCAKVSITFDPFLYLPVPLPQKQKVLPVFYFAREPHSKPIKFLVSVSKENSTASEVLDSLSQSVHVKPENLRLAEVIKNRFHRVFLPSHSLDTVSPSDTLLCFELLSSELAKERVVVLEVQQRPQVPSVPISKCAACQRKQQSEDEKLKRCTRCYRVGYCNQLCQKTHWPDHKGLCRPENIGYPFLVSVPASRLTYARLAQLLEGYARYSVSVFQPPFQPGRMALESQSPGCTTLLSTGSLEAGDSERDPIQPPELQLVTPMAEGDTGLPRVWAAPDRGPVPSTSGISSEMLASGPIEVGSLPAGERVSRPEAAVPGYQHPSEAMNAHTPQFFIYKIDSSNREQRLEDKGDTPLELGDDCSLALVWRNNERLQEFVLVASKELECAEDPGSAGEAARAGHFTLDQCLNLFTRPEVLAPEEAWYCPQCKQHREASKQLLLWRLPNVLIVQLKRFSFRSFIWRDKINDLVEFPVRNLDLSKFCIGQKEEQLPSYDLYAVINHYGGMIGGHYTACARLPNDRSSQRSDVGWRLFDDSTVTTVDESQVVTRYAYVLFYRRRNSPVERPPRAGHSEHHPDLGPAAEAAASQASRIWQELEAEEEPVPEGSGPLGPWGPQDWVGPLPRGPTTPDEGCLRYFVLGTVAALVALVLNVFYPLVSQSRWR
Method in brief: (§1)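 Labelled DUBs from HEK293T lysate were NeutrAvidin-enriched, digested with LysC and trypsin, and run by diaPASEF LC-MS/MS. Before that, each 495 µg sample in Tris/CHAPS/IGEPAL buffer with protease inhibitors was treated in triplicate with fragment at 200 µM or vehicle for 3 h, then with Biotin-Ahx-Ub-VS at 0.5 µM final for 1 h. Values are average log2 ratios of fragment over vehicle by unpaired t-test, based on global-median-normalised Spectronaut label-free quantities from proteins with ≥2 unique peptides.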

USP22 = target: T2, USP22 (UniProt Q9UPT9)
T2 sequence (whole entry): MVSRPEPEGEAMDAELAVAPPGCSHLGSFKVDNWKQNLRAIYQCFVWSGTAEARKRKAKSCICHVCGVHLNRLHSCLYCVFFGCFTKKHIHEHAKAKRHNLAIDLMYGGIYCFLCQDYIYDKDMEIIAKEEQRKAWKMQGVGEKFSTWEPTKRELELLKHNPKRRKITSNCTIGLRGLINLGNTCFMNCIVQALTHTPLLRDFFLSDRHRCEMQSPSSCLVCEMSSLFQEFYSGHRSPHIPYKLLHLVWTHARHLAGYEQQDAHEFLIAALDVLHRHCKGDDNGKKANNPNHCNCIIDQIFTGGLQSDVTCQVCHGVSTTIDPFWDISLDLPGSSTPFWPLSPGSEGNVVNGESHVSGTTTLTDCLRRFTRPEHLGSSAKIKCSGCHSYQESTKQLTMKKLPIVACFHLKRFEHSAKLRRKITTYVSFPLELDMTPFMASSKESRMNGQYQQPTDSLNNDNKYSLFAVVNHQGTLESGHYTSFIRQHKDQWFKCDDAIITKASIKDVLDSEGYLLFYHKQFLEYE
Method in brief: as §1

USP24 = USP24 (UniProt Q9UPU5)
USP24, sequence (Q9UPU5 whole entry): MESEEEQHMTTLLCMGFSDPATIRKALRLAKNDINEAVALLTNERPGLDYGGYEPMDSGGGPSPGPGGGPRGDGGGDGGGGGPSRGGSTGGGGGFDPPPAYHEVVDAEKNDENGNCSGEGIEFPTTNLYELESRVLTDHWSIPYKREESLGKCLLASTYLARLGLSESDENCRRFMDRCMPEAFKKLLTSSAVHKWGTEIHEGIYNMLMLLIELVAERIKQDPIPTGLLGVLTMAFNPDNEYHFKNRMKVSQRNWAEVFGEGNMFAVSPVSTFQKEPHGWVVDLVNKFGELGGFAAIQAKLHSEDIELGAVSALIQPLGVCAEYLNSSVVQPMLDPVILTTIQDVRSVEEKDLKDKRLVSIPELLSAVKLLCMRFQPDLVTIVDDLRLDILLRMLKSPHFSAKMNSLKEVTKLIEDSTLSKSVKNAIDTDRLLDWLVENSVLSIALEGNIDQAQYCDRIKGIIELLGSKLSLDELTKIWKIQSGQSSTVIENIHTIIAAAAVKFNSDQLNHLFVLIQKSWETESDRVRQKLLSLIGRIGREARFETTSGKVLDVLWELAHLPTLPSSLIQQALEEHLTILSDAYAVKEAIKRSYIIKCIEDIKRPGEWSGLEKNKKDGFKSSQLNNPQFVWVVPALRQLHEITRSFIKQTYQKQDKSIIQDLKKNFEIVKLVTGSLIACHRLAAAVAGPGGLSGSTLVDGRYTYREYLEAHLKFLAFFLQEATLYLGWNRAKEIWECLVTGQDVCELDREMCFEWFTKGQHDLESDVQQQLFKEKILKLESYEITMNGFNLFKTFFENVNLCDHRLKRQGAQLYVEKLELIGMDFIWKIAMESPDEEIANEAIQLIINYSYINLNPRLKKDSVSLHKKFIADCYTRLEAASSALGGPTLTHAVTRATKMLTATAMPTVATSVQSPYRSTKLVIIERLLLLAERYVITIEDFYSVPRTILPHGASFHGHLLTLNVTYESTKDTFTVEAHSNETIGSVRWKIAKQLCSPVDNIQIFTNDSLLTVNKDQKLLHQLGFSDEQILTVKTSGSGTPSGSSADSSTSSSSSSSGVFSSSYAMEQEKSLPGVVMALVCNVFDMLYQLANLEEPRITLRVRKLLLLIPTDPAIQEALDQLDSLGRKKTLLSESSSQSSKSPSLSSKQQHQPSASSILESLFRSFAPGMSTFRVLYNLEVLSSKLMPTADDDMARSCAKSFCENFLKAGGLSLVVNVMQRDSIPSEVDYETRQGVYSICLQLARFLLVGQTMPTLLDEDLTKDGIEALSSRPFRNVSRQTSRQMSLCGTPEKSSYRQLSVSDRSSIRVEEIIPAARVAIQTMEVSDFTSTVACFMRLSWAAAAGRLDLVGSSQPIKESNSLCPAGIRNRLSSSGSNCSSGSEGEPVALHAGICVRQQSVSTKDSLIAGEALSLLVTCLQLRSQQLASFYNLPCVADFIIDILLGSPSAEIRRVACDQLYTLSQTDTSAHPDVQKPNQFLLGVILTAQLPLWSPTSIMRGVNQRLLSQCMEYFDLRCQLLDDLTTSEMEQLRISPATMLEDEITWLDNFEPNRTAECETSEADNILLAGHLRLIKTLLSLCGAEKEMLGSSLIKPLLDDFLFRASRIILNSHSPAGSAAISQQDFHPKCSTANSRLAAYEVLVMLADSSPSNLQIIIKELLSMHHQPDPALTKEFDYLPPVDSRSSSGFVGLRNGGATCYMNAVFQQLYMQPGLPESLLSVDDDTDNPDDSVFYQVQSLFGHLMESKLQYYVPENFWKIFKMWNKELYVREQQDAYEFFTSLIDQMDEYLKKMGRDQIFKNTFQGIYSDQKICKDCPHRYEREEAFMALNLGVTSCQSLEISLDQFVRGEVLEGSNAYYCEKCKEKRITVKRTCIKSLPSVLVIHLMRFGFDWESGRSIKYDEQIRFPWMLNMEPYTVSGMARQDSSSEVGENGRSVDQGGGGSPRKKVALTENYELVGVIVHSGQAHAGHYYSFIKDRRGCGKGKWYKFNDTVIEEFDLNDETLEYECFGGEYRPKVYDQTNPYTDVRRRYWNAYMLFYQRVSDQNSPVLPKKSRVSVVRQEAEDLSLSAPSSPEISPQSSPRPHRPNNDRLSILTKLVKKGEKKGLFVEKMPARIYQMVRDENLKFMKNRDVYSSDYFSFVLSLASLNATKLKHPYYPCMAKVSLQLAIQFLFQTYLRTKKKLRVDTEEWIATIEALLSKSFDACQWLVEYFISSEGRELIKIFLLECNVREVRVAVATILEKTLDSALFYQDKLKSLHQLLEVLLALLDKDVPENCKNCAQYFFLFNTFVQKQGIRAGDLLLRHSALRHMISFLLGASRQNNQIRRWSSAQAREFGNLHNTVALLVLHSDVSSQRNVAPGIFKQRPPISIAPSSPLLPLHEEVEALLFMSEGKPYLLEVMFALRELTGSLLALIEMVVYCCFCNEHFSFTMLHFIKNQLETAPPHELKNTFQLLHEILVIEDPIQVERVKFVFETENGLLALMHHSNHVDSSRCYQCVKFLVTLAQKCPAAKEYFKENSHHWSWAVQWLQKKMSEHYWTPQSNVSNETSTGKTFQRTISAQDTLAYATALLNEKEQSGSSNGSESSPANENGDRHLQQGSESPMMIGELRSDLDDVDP
Method in brief: as §1

USP25 = target: T3, USP25 (UniProt Q9UHP3)
T3 sequence (whole entry): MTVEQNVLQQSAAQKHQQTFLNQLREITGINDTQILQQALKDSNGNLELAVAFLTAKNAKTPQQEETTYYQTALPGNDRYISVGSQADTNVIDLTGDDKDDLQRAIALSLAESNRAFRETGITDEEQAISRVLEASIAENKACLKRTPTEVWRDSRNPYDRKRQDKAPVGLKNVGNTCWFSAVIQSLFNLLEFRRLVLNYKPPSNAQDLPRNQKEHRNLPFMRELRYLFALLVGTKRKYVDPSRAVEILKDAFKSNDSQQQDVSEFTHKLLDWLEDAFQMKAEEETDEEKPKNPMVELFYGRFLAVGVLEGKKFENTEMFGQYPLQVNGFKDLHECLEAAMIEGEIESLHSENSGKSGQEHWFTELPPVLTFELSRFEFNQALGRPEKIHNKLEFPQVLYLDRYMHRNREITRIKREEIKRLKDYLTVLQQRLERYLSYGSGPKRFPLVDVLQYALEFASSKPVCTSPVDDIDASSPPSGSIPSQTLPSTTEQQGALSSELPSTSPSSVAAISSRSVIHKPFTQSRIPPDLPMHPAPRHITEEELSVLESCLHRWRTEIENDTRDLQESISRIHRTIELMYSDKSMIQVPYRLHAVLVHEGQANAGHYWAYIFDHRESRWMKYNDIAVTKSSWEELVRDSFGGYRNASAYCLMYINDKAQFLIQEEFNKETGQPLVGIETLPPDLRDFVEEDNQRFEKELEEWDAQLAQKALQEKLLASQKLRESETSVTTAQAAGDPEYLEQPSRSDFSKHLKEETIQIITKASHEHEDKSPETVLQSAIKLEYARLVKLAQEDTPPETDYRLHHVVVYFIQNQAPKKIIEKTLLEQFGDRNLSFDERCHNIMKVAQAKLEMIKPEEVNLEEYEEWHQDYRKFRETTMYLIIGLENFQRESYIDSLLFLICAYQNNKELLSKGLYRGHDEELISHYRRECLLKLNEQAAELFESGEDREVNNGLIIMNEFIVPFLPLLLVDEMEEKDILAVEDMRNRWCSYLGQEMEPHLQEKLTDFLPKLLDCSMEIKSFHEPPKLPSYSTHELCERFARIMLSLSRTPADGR
Method in brief: as §1

USP28 = target: T4, USP28 (UniProt Q96RU2)
T4 sequence (whole entry): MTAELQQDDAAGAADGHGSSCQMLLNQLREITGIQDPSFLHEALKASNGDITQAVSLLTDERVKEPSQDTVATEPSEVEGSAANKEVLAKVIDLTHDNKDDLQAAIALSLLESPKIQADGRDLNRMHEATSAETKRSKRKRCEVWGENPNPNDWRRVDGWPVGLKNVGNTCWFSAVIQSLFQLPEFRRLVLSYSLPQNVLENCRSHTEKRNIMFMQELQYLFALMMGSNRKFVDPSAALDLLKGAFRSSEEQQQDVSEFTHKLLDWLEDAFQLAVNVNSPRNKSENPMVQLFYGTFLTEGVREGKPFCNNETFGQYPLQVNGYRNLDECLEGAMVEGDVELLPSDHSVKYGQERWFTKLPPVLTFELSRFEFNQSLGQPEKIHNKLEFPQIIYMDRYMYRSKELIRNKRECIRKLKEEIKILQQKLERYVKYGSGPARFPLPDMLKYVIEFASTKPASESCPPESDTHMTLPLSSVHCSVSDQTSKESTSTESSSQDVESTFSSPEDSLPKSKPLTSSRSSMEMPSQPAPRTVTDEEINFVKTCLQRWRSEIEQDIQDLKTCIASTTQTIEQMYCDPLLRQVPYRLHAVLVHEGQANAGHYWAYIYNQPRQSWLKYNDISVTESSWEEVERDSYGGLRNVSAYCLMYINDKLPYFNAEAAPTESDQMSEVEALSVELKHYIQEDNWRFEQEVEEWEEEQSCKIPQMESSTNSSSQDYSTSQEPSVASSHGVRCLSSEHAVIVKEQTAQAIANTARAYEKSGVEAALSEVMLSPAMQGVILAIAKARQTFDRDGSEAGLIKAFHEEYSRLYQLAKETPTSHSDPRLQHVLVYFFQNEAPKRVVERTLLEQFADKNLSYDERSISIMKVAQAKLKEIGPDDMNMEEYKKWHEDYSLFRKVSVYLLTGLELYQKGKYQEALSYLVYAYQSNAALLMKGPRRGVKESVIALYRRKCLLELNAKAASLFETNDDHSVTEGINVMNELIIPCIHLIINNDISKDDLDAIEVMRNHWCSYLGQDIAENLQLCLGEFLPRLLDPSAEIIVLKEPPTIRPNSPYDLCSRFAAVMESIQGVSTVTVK
Method in brief: as §1

Measured: log2 ratio of Biotin-Ahx-Ub-VS probe labelling

O=C(CCl)NCc1cccc(F)c1
inactive: USP19 -0.000373 | USP22 -0.171 | USP24 -0.154 | USP25 -0.362 | USP28 -0.556
